Screens: PubChem BioAssay, National Center for Advancing Translational Sciences (NCATS)
PINK1 expr mod – PINK1 expression modulation; PINK1 immunofluorescence, high-content cytometry, 24 h; Potency, µM (top dose mostly 76.6 µM), for the others: at the top dose activation (PINK1 increase), actives largely listed as activators; hit rate 0.2% among 410,000; AID 624263; active = well fitted activation curve with a large enough effect; inconclusive = small, poorly fitted or top-dose-only effect; cell line not stated here; note: % of control where 0% means no effect; nearly all actives have a fitted effect of over 65% in size
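Stable cell line, 250 cells/well, 12 h attachment; compounds pinned at 5 concentrations, 24 h; CCCP control. Fixed with nuclear dye, primary antibodies 12 h at 10 degrees C, secondary plus cell stain; laser-scanning cytometer read.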
SW480 rereplic – DNA re-replication induction in SW480 cells. AID 624297. Potency, µM (series often up to 46.1 µM), without a hit: at the top dose re-replication activation, most hits filed as activators. SW480 DNA re-replication, Hoechst DNA content imaging, 48 h. hit rate 1.8% among 340,000; note: % of control where 0% means no effect; nearly all actives have a fitted effect of over 55% in size
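Treated cells incubate 48 hr (37 C, 5% CO2), are stained 40 min with Hoechst, and nuclear fluorescence is enumerated; a rise in nuclei with high DNA signal marks re-replication.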
MCF10A rereplic – induces DNA re-replication in MCF 10a normal breast cells; MCF 10A DNA re-replication, Hoechst nuclear intensity, 48 h; Potency, µM (titrated, usually from 46.1 µM), for inactives: at the highest dose activity, positive = re-replication, hits mostly activators; hit rate 2.9% among 350,000; note: % of control where 0% means no effect; nearly all actives have a fitted effect of over 50% in size
KB-V1 cytotox – kills drug-selected multidrug resistant KB-V1 cells; KB-V1 MDR cells viability, CellTiter-Glo, 72 h; Potency, µM (highest dose often 46.1 µM), usual class: cytotoxic; hit rate 3.4% among 400,000; note: % is set by controls: 0 for no effect and ±100 for the full control effect; nearly all actives have a fitted effect of over 60% in size
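Drug-selected KB-V1 cells, grown in DMEM lacking phenol red with 10% FBS, receive compound titrations; after three days at 37 degrees C, surviving cell ATP is quantified by CellTiter-Glo luminescence and responses normalized and curve-fitted.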
KB-3-1 cytotox – KB-3-1 parental cell cytotoxicity. AID 1347075. Potency, µM (series often up to 46.1 µM), usual class: cytotoxic. hit rate 1.4% among 400,000. KB-3-1 viability, CellTiter-Glo ATP luminescence, 72 h; note: % is set by controls: 0 for no effect and ±100 for the full control effect; nearly all actives have a fitted effect of over 60% in size
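Screening of KB-3-1 cells (DMEM, 10% FBS, phenol-red free) ran from lowest to highest compound concentration; after 72 h at 37 °C viability was read luminescently and curves fitted.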
An asterisk follows results filed as active; i = inactive; ? = inconclusive; · = no result shown; [ ] = dose if it differs, or a comment. Only some compounds are listed: those with a hit (about 6.7% of all), similar ones and a draw of the others. Unless noted, calls come from the whole dose curve; as a rule, active = well fitted curve in the direction sought with a large enough effect; inconclusive = small, poorly fitted or top-dose-only effect, or another doubt; inactive = no such curve, though single readings can be large; an effect the other way counts as inactive or inconclusive. Potency is the fitted concentration of half-maximal effect.

SMILES	PINK1 expr mod	SW480 rereplic	MCF10A rereplic	KB-V1 cytotox	KB-3-1 cytotox
CC1CCCCN1S(=O)(=O)c1ccc(C(=O)Nc2nnc(-c3ccccc3Cl)o2)cc1 (configuration not stated)	-0.3%	22.6%	?	16.4µM*	?
COc1cccc(CNC(=O)C(=O)NCC(c2cccs2)S(=O)(=O)c2cccs2)c1 (configuration not stated)	-0.3%	·	·	i	i
CCC1CN(C(=O)N2CCC(C(=O)NCCC3=CCCCC3)CC2)c2cc(C)ccc2O1 (configuration not stated)	-0.5%	·	·	·	·
CC(C)C[C@H](NC(=O)C1CC(=O)N(c2ccc3c(c2)OCCO3)C1)C(=O)N1CCCCC1 (some centres not stated)	0.3%	-3.1%	4.9%	i	i
CCN(C(=S)Nc1cccc2ccccc12)c1ccccc1	0.1%	·	·	i	i
COc1cc(Nc2nc3ccccc3n3nnnc23)cc(OC)c1OC	5.0%	-4.8%	29.1µM*	i	i
CC(C)(C)OC(=O)N1CCC(c2c(C(=O)N3CCC(c4ccccc4)C3)cnn2-c2cccc(Cl)c2)CC1 (configuration not stated)	0.1%	·	·	i	?
COc1ccc(C(=O)C(OC(=O)c2ccccc2)c2ccccc2)cc1 (configuration not stated)	3.9%	8.7%	6.2%	13µM*	i
N#Cc1c(CSCC(=O)O)cc(=O)n2c1[nH]c1ccccc12	-0.2%	-6.1%	-3.2%	i	i
O=S(=O)(Nc1nc2ccccc2nc1N1CCN(c2ccccc2F)CC1)c1ccc(Cl)cc1	·	-1.6%	10.3µM*	?	11.2µM*
COc1cccc(NC(=O)CSc2nc(=O)n(Cc3ccncc3)c3c2CCCC3)c1	0.8%	-11.1%	11.3%	i	i
COc1cc(C2C(c3ccccc3)C(c3cc(OC)cc(=O)o3)C2c2ccccc2)oc(=O)c1 (configuration not stated)	0.0%	6.4%	?	6.51µM*	i
Cc1ccc(S(=O)(=O)N2CCN(c3nc(-c4ccnnc4)nc4ccccc34)CC2)cc1	1.5%	·	·	·	·
CCn1c2ccccc2c2cnc(N=CN(C)C)c(C#N)c21	-3.2%	0.0%	3.3%	7.31µM*	i
COc1ccc(CCCNC(=O)C2(C)Cc3c(-c4cccc(C(N)=O)c4)ccnc3O2)cc1 (configuration not stated)	9.8%	·	·	i	?
CC(O)C(=O)N/N=C/c1cccc2ccccc12 (configuration not stated)	1.0%	-13.0%	-0.6%	?	?
OC[C@@H]1[C@@H](c2ccc(Cl)cc2)C(c2ccc(F)cc2)=NN1c1ccccc1	2.6%	4.11µM*	1.84µM*	i	i
Cc1c(C(=O)OCC(C)C)[nH]c2c1C(=O)CC(c1cccs1)C2 (configuration not stated)	8.0%	3.66µM*	?	?	?
Cc1nn(C)cc1C(=O)Nc1cc(Oc2ccc(Cl)cc2)cc([N+](=O)[O-])c1	?	21.9%	97.4%	?	20.6µM*
CCCCOc1ccc(C(=O)NCC(=O)NCc2ccccn2)cc1	4.7%	?	57.0%	?	0.517µM*
Cc1ccc(-c2ccnc(-c3ccc(O)cc3)n2)cc1	4.0%	7.3%	-1.4%	?	i
O=C(CSc1nc(-c2ccccc2)cs1)N1CCN(C(=O)c2ccco2)CC1	-1.2%	7.1%	1.3%	18.4µM*	i
CCOCCCNC(=S)NNC(=O)CCn1nc(C)c(Br)c1C	1.3%[38.3 µM]	?	0.0%	14.6µM*	i
COc1cccc(-c2cc(C(=O)Nc3cnn(Cc4ccc(Cl)cc4Cl)c3)no2)c1	2.5%	·	·	i	i
CCN1CCCc2cc(CN(CCN3CCOCC3)C(=S)Nc3cccc(C)c3)ccc21	-0.9%	25.9%	4.5%	i	?
SMILES	PINK1 expr mod	SW480 rereplic	MCF10A rereplic	KB-V1 cytotox	KB-3-1 cytotox
CC(C)(C)NC(=O)c1ccnc(C(C)(C)C)c1	-2.5%[38.3 µM]	-15.5%	-1.8%	i	i
O=C(Nc1nc(-c2cc(Cl)sc2Cl)cs1)c1cccs1	?	17.8%	8.2µM*	?	?
COc1cccc2ccc(CN3CCC4(CC3)c3ccccc3[C@@H](NC(=O)c3ccccc3)[C@@H]4O)nc12	-0.5%	·	·	·	·
Cc1ccc(C)c2nc3sc(C(=O)N4CCOCC4)c(N)c3cc12	1.6%	?	?	?	?
CCn1c(C)cc2c(c1=O)C(c1ccccc1)C(C(=O)OC)=C(N)O2 (configuration not stated)	-3.2%[38.3 µM]	1.0%	16.4µM*	i	i
CCCCn1c(SCC(=O)N2CCCC2)nc2c1c(=O)n(C)c(=O)n2C	5.6%[38.3 µM]	-1.7%	-3.0%	9.2µM*	i
COc1ccccc1N1CCc2c(C)nc3c(OC)cccc3c21	-4.8%[38.3 µM]	-3.0%	16.6%	20.6µM*	?
CC(C)OCCCn1c(=O)c2ccccc2n2c(-c3ccc(F)c(F)c3)nnc12	-0.9%	·	·	i	i
O=C(OCC(=O)c1c[nH]c2ccccc12)c1ccc([N+](=O)[O-])s1	-0.5%	20.6µM*	-12.2%	?	i
Cc1cccc(Nc2nc(N)nc(CN3CCN(Cc4ccc5c(c4)OCO5)CC3)n2)c1	3.3%[38.3 µM]	-1.1%	7.9%	14.6µM*	i
O=C(N/N=C/c1ccccc1F)c1ccc(COc2ccccc2Cl)o1	14.1%	-1.9%	?	18.4µM*	i
C=C1C(=O)[C@@]23[C@H](O)C[C@@H]4C(C)(C)CC[C@H](O)[C@]4(C)[C@@H]2C[C@H](O)[C@@H]1[C@H]3O	9.3%	2.59µM*	6.51µM*	?	?
O=c1c2ccccc2sn1-c1ccccc1F	-0.3%	·	·	?	?
Cc1ccc(N(CC(=O)Nc2ccccc2-c2ccccc2)S(=O)(=O)c2ccccc2)c(C)c1	3.9%	5.1%	20.6µM*	i	i
O=C(Nc1ccc2c(c1)CCC2)c1cc(S(=O)(=O)Nc2ccc(F)cc2)c(Cl)cc1Cl	?	13.5%	?	18.4µM*	?
CCOC(=O)C1=C(c2ccccc2)NC(=S)NC1c1ccc(C)c([N+](=O)[O-])c1 (configuration not stated)	14.2%	?	?	2.91µM*	i
CCOC(=O)N1CCc2c(sc(NCc3cccc(F)c3)c2C(=O)Nc2ccc(OCC)cc2)C1	1.0%	·	·	·	·
Cc1cc(C)nc(NC(N)=NCCc2c[nH]c3ccccc23)n1	0.2%	8.4%	9.1%	i	?
CCOC(=O)/C=c1\s/c(=C\c2ccc3c(c2)OCCO3)c(=O)n1CC(=O)NCC1CCCO1 (configuration not stated)	6.2%	-2.2%	?	i	i
c1ccc2c(c1)nc(N1CCCCCC1)c1ccccc12	?	?	?	i	i
COc1cc(C2CC(=O)c3cnc(N4CCN(CCO)CC4)nc3C2)cc(OC)c1OC (configuration not stated)	16.2%	·	·	?	i
Cn1ncc2c(N3CCC(Cc4ccccc4)CC3)ncnc21	1.0%	3.2%	-10.0%	4.61µM*	?
CSC(=S)NN=C(C)c1cccc(C)n1	-3.9%	0.366µM*	?	?	?
O=S(=O)(c1ccc(F)cc1)N1CCN(CC(O)COCc2ccccc2)CC1 (configuration not stated)	-2.1%	-1.6%	-3.0%	20.6µM*	i
